A selection: hits, their analogues and other compounds. The true share with any hit is near 3.1%.
DRD3 antagonist: D3 dopamine receptor (human) antagonism; P35462; D3R cells, DiscoveRx beta-arrestin luminescence, antagonist mode; hits give low values; max response, negative = inhibition, %; 360,000 tested, 2.5% active; AID 652054; in the data active = max response below about -50%; inconclusive = no clear call, values can overlap the other calls; note: % is set by controls: 0 for no effect and ±100 for the full control effect
Target sequence (P35462 whole entry, looked up): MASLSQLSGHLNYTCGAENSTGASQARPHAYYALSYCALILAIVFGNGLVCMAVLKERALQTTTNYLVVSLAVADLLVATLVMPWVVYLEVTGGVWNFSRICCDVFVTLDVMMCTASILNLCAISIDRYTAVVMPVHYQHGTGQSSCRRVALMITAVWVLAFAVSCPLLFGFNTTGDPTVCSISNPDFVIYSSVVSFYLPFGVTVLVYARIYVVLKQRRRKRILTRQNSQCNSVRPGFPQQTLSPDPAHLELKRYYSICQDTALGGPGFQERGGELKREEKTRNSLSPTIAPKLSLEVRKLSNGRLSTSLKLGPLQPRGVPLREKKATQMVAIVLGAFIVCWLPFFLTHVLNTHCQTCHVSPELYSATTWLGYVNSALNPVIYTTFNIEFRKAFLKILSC
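Cells plated overnight at 1500 cells/well, then exposed to library compounds with dopamine controls for 90 minutes at 37 degrees C. DiscoveRx reagent added for 30–60 minutes at room temperature; luminescence read, quantitative HTS format.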
uPA surface inh: blocks generation of uPA at the cell surface | AID 540303 | Potency, µM (doses to about 38.3 µM), for the others: at the highest dose activity change, negative = inhibition, usual class: inhibitors | cell surface uPA generation assay, qHTS | 330,000 tested, 0.31% active; active = well fitted inhibition curve with a large enough effect; inconclusive = small, poorly fitted or top-dose-only effect; inactive = no such curve, though single readings can be large or run the other way; tested in mouse RAW 264.7 cells; note: potency is the fitted concentration of half-maximal effect; % is set by controls: 0 for no effect and ±100 for the full control effect; nearly all actives have a fitted effect of over 55% in size
DRD3 agonist: D3 dopamine receptor (human) agonism | P35462 | max activation, % | D3R DiscoveRx beta-arrestin cells, luminescence, 90 min | AID 652048 | 410,000 tested, 0.58% active; in the data active = max activation above about 30%; note: 0% is about no effect
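Agonist-mode cell screen: cells plated at 1500/well and incubated overnight at 37 °C, then exposed to library compounds for 90 min at 37 °C. Detection reagent was added for 30–60 min at room temperature, and luminescence was read.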
RGS4 inh: human RGS4 inhibition; P49798; Transcreener GDP fluorescence polarization, RGS4-accelerated GTP hydrolysis; Potency, µM (doses to about 114 µM), without a hit: at the highest dose activity change, negative = inhibition, most hits filed as inhibitors; 390,000 tested, 0.039% active; active = well fitted inhibition curve with a large enough effect; inconclusive = small, poorly fitted or top-dose-only effect; inactive = no such curve, though single readings can be large or run the other way; note: potency is the fitted concentration of half-maximal effect; % is set by controls: 0 for no effect and ±100 for the full control effect; nearly all actives have a fitted effect of over 75% in size
Target sequence (P49798 whole entry, looked up): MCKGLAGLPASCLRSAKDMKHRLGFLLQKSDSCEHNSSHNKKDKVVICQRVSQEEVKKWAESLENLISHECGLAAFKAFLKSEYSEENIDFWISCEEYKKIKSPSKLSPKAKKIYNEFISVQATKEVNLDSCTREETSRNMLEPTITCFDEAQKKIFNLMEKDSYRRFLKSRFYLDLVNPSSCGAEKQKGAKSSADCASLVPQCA
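MLSMR compounds (23 nl, pin-transferred) preincubated 10 min at room temperature with a 500nM (2x) first reagent, then RGS4 at 900nM (2x) plus Transcreener GDP mix added; fluorescence polarization (620/688 nm) read before and after 90 min at 30 °C.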
The depositor's hits bear a star; ? = inconclusive; · = not tested or not shown; [ ] = remark or other dose.

SMILES	DRD3 antagonist	uPA surface inh	DRD3 agonist	RGS4 inh
COc1ccc(-c2nc(Cn3c(=O)cc(-c4ccccc4)c4c(C)nn(C)c43)c(C)o2)cc1OC	·	·	-10	-24%
CCN(CC)C(=O)C1CCCN(Cc2sccc2C)C1 (configuration not stated)	-63*	-2%	-20	21%
CCOc1ccc(NC(=O)CCSc2nc(-c3ccc4c(c3)OCO4)cc(C(F)(F)F)n2)cc1	·	·	3	10%
O=C(c1cc2ccccc2o1)N1CCN(CCOc2ccccc2)CC1	25	6%	58*	-35%
C=Cc1ccc(Cn2c(C(=O)O)c(CNCc3cc(OC)ccc3OC)c3ccc(C)cc32)cc1	·	·	2	-1%
O=C(CCN1CCN(c2ccc(F)cc2)CC1)Nc1ccc(F)cc1	-82*	3%	-21	6%
O=C(OCCN1CCCCC1)c1cc2ccccc2o1	-66*	4%	1	-21%[56.9 µM]
FC(F)(F)Oc1ccccc1C(c1nnnn1-c1ccc2c(c1)OCCO2)N1CCN(C/C=C/c2ccccc2)CC1 (configuration not stated)	-57*	·	-14	·
CC1(C)S[C@@H]2[C@H](NC(=O)C(c3ccccc3)S(=O)(=O)O)C(=O)N2[C@H]1C(=O)O (some centres not stated)	·	·	-13	·
COc1ccc(Cc2nnc(NC(=O)C3CC(=O)N(c4ccccc4C)C3)s2)cc1OC (configuration not stated)	-64*	-6%	-8	-8%
Cc1cccc(NC(=O)Cc2nc(-c3c[nH]c(C(=O)N4CCCC4)c3)cs2)c1	46	-10%	52*	-12%
Cc1ccc(N2CCN(CC(O)COc3ccccc3)CC2)cc1 (configuration not stated)	-54*	7%	-17	-2%
O=[N+]([O-])c1ccc(C=NNc2ccccc2)cc1	-24	7%	1	18%
C#CCOCCOCCOCCNc1nc(N2CCN(C(=O)[C@H]([C@@H](C)CC)n3cc(CCCCN)nn3)CC2)nc(N2CCN(C(=O)[C@H](CCCCN)n3cc(CCC(=O)O)nn3)CC2)n1	34	-2%	-3	-19%
CCCC12CN3CC(CCC)(CN(C1)C3c1c(C)[nH]c(=O)[nH]c1=O)C2=O (configuration not stated)	·	·	7	-4%
COc1ccccc1-c1cc(C(F)(F)F)nc(S(=O)(=O)CCCC(=O)NC(C)C)n1	-67*	-13%	0	-43%
CCCCC(CC)CNC(=O)c1ccc2c(=O)n(CCOC)c(=O)[nH]c2c1 (configuration not stated)	·	·	-1	32%
COc1ccc(N2CCN(C(=O)CSc3nnc4n3C(C)(C)Cc3ccccc3-4)CC2)cc1	44	·	28	0%
COc1ccc(CCNC(=O)c2c(O)nc3ccccn3c2=O)cc1OC	·	·	6	12%
COc1cc(C(=O)OCCc2cc3ccccc3c(=O)o2)cc(OC)c1OC	63	1.1µM*	34*	4%
Cc1ccc2oc(C(=O)Nc3nnc(CC(C)C)s3)cc(=O)c2c1	·	·	3	6%
N#C/C(=C/c1ccc(N2CCCC2)c([N+](=O)[O-])c1)c1nc2ccccc2[nH]1	?	-6%	-1	-13%
COCCNC(=O)/C(C#N)=C/c1c(N2CCN(c3cccc(Cl)c3)CC2)nc2c(C)cccn2c1=O	-5	13%	-15	?
CCc1nc2ccc(C(=O)Nc3cc(-c4ccccc4)ccc3OC)cn2c1N(C=O)CCC(C)C	6	·	69*	·
COc1ccc(NC(=O)N2CCN(c3cccc(C(F)(F)F)c3)CC2)cc1OC	-12	0%	-4	-11%
SMILES	DRD3 antagonist	uPA surface inh	DRD3 agonist	RGS4 inh
NNc1nc2sc3c(c2c(=O)[nH]1)CCc1ccccc1-3	-55*	5%	-6	-49%
CC(=O)Nc1c(C)nn(-c2ccccc2)c1N1CCC(C(=O)NCc2cccc(F)c2)CC1	·	·	2	-3%
OC[C@H]1O[C@@H](O[C@H]2[C@H](O)[C@@H](O)[C@H](O)O[C@@H]2CO)[C@H](O)[C@@H](O)[C@@H]1O	·	·	8	·
CCc1ccc2oc(C(=O)NCC(c3ccc(OC)cc3)N3CCCCC3)c(C)c2c1 (configuration not stated)	-77*	-1%	-16	12%
COc1ccccc1N1CCN(CC(O)COc2cccc3ccccc23)CC1 (configuration not stated)	-99*	19%	-74	?
COc1cccc(OCC(=O)NCCS(=O)(=O)N2CCN(c3ccccc3F)CC2)c1	·	·	-5	21%
COc1ccc(C(=O)Nc2nc(-c3ccc([N+](=O)[O-])cc3)c(-c3ccc(OC)cc3)s2)cc1	-52*	5%	-10	22%
CC(C)C(=O)C1=Cc2cccc([N+](=O)[O-])c2OC1N1CCOCC1 (configuration not stated)	-54*	?	-8	8%
O=C(CCCCn1c(=O)c2ccccc2n(CC(=O)Nc2ccc(F)cc2F)c1=O)NCCc1ccccc1	·	·	-10	7%
COc1cccc(/C=N/NC(=O)NC23CC4CC(CC(C4)C2)C3)c1O	-62*	-11%	-16	0%
CCCn1cc(SCC(=O)Nc2cc(C)on2)c2ccccc21	-20	-14%	-22	-36%
O=C(Cn1cnc2ccccc21)N/N=C/c1cccs1	6	3%	7	-13%
CC(=O)c1cc2cccc(OC3(C)CCN(Cc4ccc(-c5ccccn5)cc4)C3)c2o1 (configuration not stated)	-53*	·	-10	·
O=c1ccc2cc([N+](=O)[O-])c(CCO)cc2o1	-52*	-2%	5	11%
O=C(N/N=C/c1cc([N+](=O)[O-])ccc1O)Nc1ccccc1	-75*	2%	-17	-30%
CCCc1nc2ccccc2n1CCOc1ccccc1	-62*	-2%	-5	17%[56.9 µM]
O=C(Cn1cc(COc2ccc(-n3cccc3)cc2)nn1)NS(=O)(=O)c1ccccc1C(F)(F)F	-29	·	6	·
Cc1c(C)n(C)c2ccc(C(=O)NCCCN3CCCC3)cc12	0	16%	2	-7%
O=C(Cc1ccccc1)NCCc1csc2nc(-c3ccc(Cl)cc3)nn12	·	·	6	16%
O=C(CCNC(=O)Cn1ccc2ccccc2c1=O)NCCCN1CCN(c2ccc(F)cc2)CC1	?	1%	-16	-2%[11.4 µM]
Cc1ccc(C)c(N2CCN(C(=O)c3cc4c(=O)n(Cc5cccnc5)ccc4nc3C)CC2)c1	·	·	-11	-18%
CC1Cc2ccccc2N1C(=O)Cn1cc(C(F)(F)F)ccc1=O (configuration not stated)	-117*	·	-14	·
OC1(c2ccc(Br)cc2)CCN(Cc2cccc(Br)c2)CC1	-106*	18%	-17	-1%
Cc1c(C(=O)NCc2ccc(C(F)(F)F)cc2)sc(=O)n1Cc1cccc(F)c1	-25	·	-1	·
Cc1ccc(CNCc2ccccc2Cl)cc1	-67*	3%	-13	3%

Source: PubChem BioAssay
